Results taken from PubChem BioAssay.
For some assays here: Measured potencies and affinities stand elsewhere. Activity calls are given as the source filed them.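 The calls were made as follows, unless noted: active = fitted half-maximal concentration within 10 nM to 100 µM, steepness 0.5 to 2, significant signal drop, low assay interference; inactive = the rest.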

Key:
[1] = molecular target: Cell division control protein 42 homolog (Homo sapiens) (UniProt P60953); assay: inhibition of fluorescent GTP binding to constitutively active Cdc42 – biochemical, multiplex bead flow cytometry, Bodipy-FL-GTP, dose response (AID 1333;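 active = fitted half-maximal concentration within the tested dose range, moderate curve steepness, a statistically real signal drop, and little compound fluorescence or tag-binding interference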)
[2] = molecular target: Cell division control protein 42 homolog (Homo sapiens) (UniProt P60953); assay: inhibition of fluorescent GTP binding to wildtype Cdc42 – biochemical, multiplex bead flow cytometry, Bodipy-FL-GTP, dose response (AID 1334;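 active = fitted half-maximal concentration within the tested range, moderate curve steepness, significant signal drop, and little compound fluorescence or bead-linkage interference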); conditions: bead-based flow cytometry, Bodipy-FL-GTP binding to GST-Cdc42; at 100 µM (top of the series) unless noted
[3] = molecular target: GTPase HRas (Homo sapiens) (UniProt P01112); assay: Ras wt fluorescent GTP loading blockade – biochemical, wildtype, multiplex bead flow cytometry, dose response (AID 1335); conditions: bead-based flow cytometry, Bodipy-GTP binding to GST-Ras; at 100 µM (top of the series) unless noted
[4] = tested on: Ras-related protein Rab-7a (dog), GTP binding; assay: blockers of fluorescent GTP binding to Rab7 – biochemical, wildtype, multiplex bead flow cytometry, dose response (AID 1336; call rule not given here)
[5] = molecular target: Ras-related C3 botulinum toxin substrate 1 (Homo sapiens) (UniProt P63000); assay: inhibition of wildtype Rac1 nucleotide loading – biochemical, multiplex bead flow cytometry, dose response (AID 1340;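 active = dose curve with midpoint inside tested range, moderate steepness, plateau gap beyond fit error, low compound glow and bead-link interference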); conditions: GST-Rac1 beads, Bodipy-FL-GTP binding; at 100 µM (top of the series) unless noted
[6] = molecular target: GTPase HRas (Homo sapiens) (UniProt P01112); assay: blockade of GTP loading onto mutant Ras – biochemical, activated mutant, multiplex bead flow cytometry, dose response (AID 1341;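 active = dose-response curve with midpoint inside the tested range, moderate steepness, significant amplitude and little compound fluorescence or bead-attachment interference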;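 also: GST-tagged constitutively activated Ras mutant immobilized on beads and multiplexed with other GTPases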)

Chain of Cell division control protein 42 homolog (Homo sapiens) (P60953 whole entry, looked up): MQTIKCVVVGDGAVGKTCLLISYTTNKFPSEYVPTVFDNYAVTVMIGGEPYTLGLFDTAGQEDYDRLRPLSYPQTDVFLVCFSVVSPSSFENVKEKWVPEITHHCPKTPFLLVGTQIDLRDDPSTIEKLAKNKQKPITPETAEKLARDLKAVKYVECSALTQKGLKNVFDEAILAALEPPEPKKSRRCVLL
Chain of GTPase HRas (Homo sapiens) (P01112 whole entry, looked up): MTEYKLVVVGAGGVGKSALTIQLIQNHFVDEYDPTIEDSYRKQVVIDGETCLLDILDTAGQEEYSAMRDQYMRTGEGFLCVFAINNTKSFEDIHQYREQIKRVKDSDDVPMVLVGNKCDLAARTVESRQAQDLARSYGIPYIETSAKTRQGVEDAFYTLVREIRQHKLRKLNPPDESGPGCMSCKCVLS

Row | Structure (SMILES) | outcome [1] | fluorescence, percent of control (lower = inhibition) [2] | GTP binding, percent of control [3] | outcome [4] | GTP binding signal, raw median fluorescence (lower = inhibition) (MCF (arbitrary fluorescence units)) [5] | outcome [6]
1 | Cc1ccc(NCc2sc(C(=O)O)cc2C)cc1 | inactive | 63% | 86.6% | inactive | 35.4 | inactive
2 | COc1ccc(CNc2ccccc2C(=O)O)cc1 | inactive | 75.9% | 93.4% | inactive | 44.1 | inactive
3 | COc1cc2[nH]c(=S)nc(NCc3cccs3)c2cc1OC | inactive | 29.5% | 67.6% | inactive | 161 | inactive
4 | O=c1c2ccccc2nc2c3ccccc3c(NCc3ccccn3)nn12 | inactive | 33.4% | 68.8% | inactive | 167 | inactive
5 | O=C(CCc1nc2ccccc2[nH]c1=O)OCC(=O)N1CCc2ccccc21 | inactive | 36.8% | 82.6% | inactive | 280 | inactive
6 | O=C(CSc1ccccc1)Nc1ccc(C(=O)Nc2cccc(O)c2)cc1 | inactive | 33.6% | 77.9% | inactive | 193 | inactive
7 | CCOc1cccc(/C(O)=C2/C(=O)C(=O)N(CCOC)C2c2ccncc2)c1 (stereo unspecified) | inactive | 46.9% | 57.7% | inactive | 0 | inactive
8 | COc1ccc(-c2cc(-c3ccc(O)cc3)nc(N)c2C#N)cc1OC | inactive | 32.2% | 77.1% | inactive | 184 | inactive
9 | CS(=O)(=O)c1ccc(C(=O)OCc2nnc(-c3ccccc3)o2)cc1[N+](=O)[O-] | inactive | 22.4% | 81.7% | inactive | 259 | inactive
10 | COc1cccc(Nc2ccccc2C(=O)O)c1 | inactive | 92.6% | 107% | inactive | 78.2 | inactive
11 | COc1ccc2c(C)cc3nncn3c2c1 | inactive | 51.4% | 92.8% | inactive | 202 | inactive
12 | COc1cc(/C=N/NC(=O)CCN2CCN(c3ccccc3)CC2)cc(OC)c1OC | inactive | 34.6% | 77.3% | inactive | 236 | inactive
13 | Cc1cc([N+](=O)[O-])ccc1N=Nc1c(N)[nH]n(-c2ccccc2)c1=O | inactive | 38.4% | 85% | inactive | 225 | inactive
14 | Cc1cc(C)n(Cc2n[nH]c(=S)n2Cc2ccccc2)n1 | inactive | 106% | 189% | inactive | 198 | inactive
15 | COc1ccc(C(=O)c2c(O)cc(-c3ccc(OC)cc3)oc2=O)cc1 | inactive | 52.9% | 70.9% | inactive | 249 | –
16 | N#CCc1c(C#N)c(N)nc(N2CCN(C=O)CC2)c1C#N | inactive | 33.7% | 75.4% | inactive | 170 | inactive
17 | Cc1ccc(C)c(OCc2ccc(C(=O)O)o2)c1 | inactive | 63.2% | 87.7% | inactive | 39.9 | inactive
18 | COC(=O)c1c(N2C(=O)[C@H]3[C@@H](C2=O)[C@]2(C(=O)Nc4c(C)cc(C)cc42)N2CCC[C@@H]32)sc(C)c1C | inactive | 45.1% | 97.2% | inactive | 238 | inactive
19 | CC(=O)Nc1ccc(N=Cc2c(O)c(C(=O)Nc3ccccc3)cc3ccccc23)cc1 | inactive | 85.4% | 123% | inactive | 341 | inactive
20 | O=C(Cc1csc(Nc2nc(=S)[nH]c3ccccc23)n1)NCCCN1CCN(c2cccc(Cl)c2)CC1 | inactive | 34.3% | 75.8% | inactive | 192 | inactive

Row | Structure (SMILES) | outcome [1] | fluorescence, percent of control (lower = inhibition) [2] | GTP binding, percent of control [3] | outcome [4] | GTP binding signal, raw median fluorescence (lower = inhibition) (MCF (arbitrary fluorescence units)) [5] | outcome [6]
21 | CN(Cc1ccccc1)c1ccc([N+](=O)[O-])cc1C(=O)O | inactive | 41% | 87.3% | inactive | 276 | inactive
22 | O=C(O)c1c(C(F)(F)F)ccnc1SCc1ccccc1 | inactive | 62% | 228% | inactive | 55.9 | inactive
23 | COc1cc2[nH]c(=S)nc(NC3CCCCCC3)c2cc1OC | inactive | 26.4% | 60.9% | inactive | 148 | inactive
24 | Cc1ccc(N=Nc2c(N)[nH]n3c(=O)c4c(nc23)CCCC4)cc1 | inactive | 31.3% | 72.8% | inactive | 166 | inactive
25 | CC(=O)c1c(C)[nH]c(C(=O)N2CCc3ccccc3C2)c1C | inactive | 107% | 192% | inactive | – | –
26 | O=C(CCN1CCCC1Cc1ccccc1)c1ccc2c(c1)OCCO2 (stereo unspecified) | inactive | 31.5% | 82.4% | inactive | 236 | inactive
27 | O=C(O)c1cc([N+](=O)[O-])ccc1NCc1ccccc1Cl | inactive | 96.9% | 112% | inactive | 84.1 | inactive
28 | Cc1cc(N=NC(=O)c2ccccc2O)c2ccccc2c1O | inactive | 36.1% | 85.2% | inactive | 243 | inactive
29 | O=C(Nc1nc(-c2cccs2)cs1)c1cc2ccccc2oc1=O | inactive | 51.8% | 130% | inactive | 141 | inactive
30 | O=C(c1nn2c(C(F)(F)F)cc(-c3ccc(F)cc3)nc2c1Cl)N1CCOCC1 | inactive | 48.9% | 62.6% | inactive | 189 | inactive
31 | O=C(CN1C(=O)C2C3c4ccccc4C(c4ccccc43)C2C1=O)Nc1cccc(C(=O)O)c1 (stereo unspecified) | inactive | 46.1% | 58.8% | inactive | 165 | inactive
32 | Cc1ccc(-c2nnc(-c3ccccc3S(=O)(=O)Cc3ccc(Cl)cc3)o2)cc1 | inactive | 90.3% | 165% | inactive | 184 | inactive
33 | CCOC(=O)c1cnc2c(C#N)cnn2c1N | inactive | 33.6% | 72.1% | inactive | 167 | inactive
34 | Cn1ncc(C(N)=O)c1NC(=S)NC(=O)c1ccc(Br)o1 | inactive | 36.5% | 76.4% | inactive | 170 | inactive
35 | O=C(OCCN1CCCCC1)c1cc2ccccc2o1 | inactive | 34.8% | 79.9% | inactive | 271 | inactive
36 | COc1ccc(NC(=O)c2cc3nc(-c4ccccc4)cc(C)n3n2)cc1OC | inactive | 33.2% | 76.8% | inactive | 218 | inactive
37 | CCCCCCCCSc1nnc2[nH]c(=O)cc(N)n12 | inactive | 33.4% | 79.8% | inactive | 241 | inactive
38 | CC(C)Cc1csc(NC(=O)c2ccccc2Cl)c1C(=O)O | inactive | 29.8% | 74.3% | inactive | 214 | –
39 | NC(=S)N=Nc1c(O)[nH]c2cc(F)c(F)cc12 | inactive | 29.7% | 63.2% | inactive | 155 | inactive
40 | CCn1c2ccccc2c2nnc(SCC(=O)NCCOC)nc21 | inactive | 50.8% | 59.6% | inactive | 0 | inactive

Row | Structure (SMILES) | outcome [1] | fluorescence, percent of control (lower = inhibition) [2] | GTP binding, percent of control [3] | outcome [4] | GTP binding signal, raw median fluorescence (lower = inhibition) (MCF (arbitrary fluorescence units)) [5] | outcome [6]
41 | c1ccc(C2=Nn3c(nnc3-c3ccco3)SC2)cc1 | inactive | 34% | 81.7% | inactive | 183 | inactive
42 | Cn1c(/C(C#N)=C/c2ccncc2)nc2ccccc21 | inactive | 36.7% | 87.2% | inactive | 266 | inactive
43 | O=C(Oc1cccc(O)c1)C1CCCCC1 | inactive | 36.8% | 81.6% | inactive | 296 | inactive
44 | COc1ccc(/C=N/n2c(N)c(S(=O)(=O)c3cccs3)c3nc4ccccc4nc32)cc1OC | inactive | 37.1% | 49.3% | inactive | 118 | inactive
45 | COc1ccc(C2=Nn3c(nnc3-c3ccco3)SC2)cc1OC | inactive | 69.9% | 137% | inactive | 146 | inactive
46 | CCOc1ccccc1CNCc1sc(C(=O)O)cc1C | inactive | 59.6% | 79.1% | inactive | 33.1 | inactive
47 | OCC(CO)(CO)NCc1ccc(-c2ccccc2)cc1 | inactive | 49.9% | 65.6% | inactive | 214 | inactive
48 | CCOC(=O)C1(Cc2ccccc2)CCCN(CCO)C1 (stereo unspecified) | inactive | 37.6% | 80.3% | inactive | 246 | inactive
49 | O=C(O)c1cccnc1SCc1ccccc1Cl | inactive | 103% | 119% | inactive | 88.1 | inactive
50 | Cc1nnc(N2CCOCC2)c2nn(-c3ccccc3)c(C)c12 | inactive | 58.1% | 71.2% | inactive | 198 | inactive
51 | COc1cc(C(=S)NC2CCCCC2)ccc1O | inactive | 46.9% | 62.4% | inactive | 209 | inactive
52 | O=C(O)c1cccnc1SCc1cccc(Cl)c1 | inactive | 102% | 117% | inactive | 79.9 | inactive
53 | Cc1nc2sccn2c1-c1nc(-c2cc3ccccc3o2)cs1 | inactive | 50.9% | 57.4% | inactive | 155 | inactive
54 | Cc1ccc(S(=O)(=O)N2CC3(C)CN(S(=O)(=O)c4ccc(C)cc4)CC(C)(C2)C3O)cc1 (stereo unspecified) | inactive | 50% | 61.9% | inactive | 204 | inactive
55 | Cc1ccc(-c2c(C(=O)O)c(C(=O)O)c3n2CCC3)cc1 | inactive | 32.3% | 78.1% | inactive | 239 | inactive
56 | Cn1c(=O)c2cc(S(=O)(=O)NCCC(=O)NCc3ccccc3Cl)ccc2n(C)c1=O | inactive | 64% | 109% | inactive | 122 | inactive
57 | Cc1nc(-c2ccccc2)sc1C(=O)NN | inactive | 39.4% | 82.3% | inactive | 248 | inactive
58 | COc1ccc(-n2c(NC(=O)c3ccc(Br)o3)c(C#N)c3nc4ccccc4nc32)cc1 | inactive | 24.6% | 72.7% | inactive | 169 | inactive
59 | COc1ccccc1OCc1cccc(C(=O)O)c1 | inactive | 64.9% | 92.8% | inactive | 42 | inactive
60 | Cc1ccc(-c2ccc(/C=C(\C#N)C(=O)Nc3cc(C)nn3-c3ccccc3)o2)cc1 | inactive | 226% | 182% | inactive | 498 | inactive
